# Many of the other results were omitted from the sample, so hits are more common in it than they were.
# CBX7 AlphaScr = CBX7 inhibition, primary AlphaScreen; O95931; AlphaScreen His6-CBX7 / biotin-H3K27me3 peptide binding; stronger effect = lower value; normalised signal (fraction of DMSO) (concentration not given with the values); 1.1% of 66,000 active; AID 1224903; in the data active = normalised signal below about 0.5
# Target sequence (O95931 whole entry, looked up): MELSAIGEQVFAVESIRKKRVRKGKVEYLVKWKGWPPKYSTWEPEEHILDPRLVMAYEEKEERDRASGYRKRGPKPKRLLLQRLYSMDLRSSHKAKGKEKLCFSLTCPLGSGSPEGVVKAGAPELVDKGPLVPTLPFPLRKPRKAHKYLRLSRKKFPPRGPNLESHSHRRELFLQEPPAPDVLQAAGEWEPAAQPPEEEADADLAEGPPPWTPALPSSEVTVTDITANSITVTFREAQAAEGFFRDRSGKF
# The depositor's hits bear a star.
SMILES,CBX7 AlphaScr
CCc1nnc(NC(=O)c2ccc(S(=O)(=O)N3CCCCCC3)cc2)o1,0.043*
O=C1c2cccnc2C(Nc2ccc(F)cc2)N1Cc1ccc(F)cc1 (configuration not stated),0.84
Cc1nc2ccc(C(=O)NCCCN(C)C)cc2nc1C,0.98
Cc1cccc(NC(=O)CSc2nccn2-c2ccccc2)c1C,0.77
CCCN(CCC)S(=O)(=O)c1ccc(C(=O)Nc2nnc(C)o2)cc1,0.083*
Cc1nc(Nc2cccc(C(F)(F)F)c2)c2c3c(sc2n1)CCCC3,1.3
Cc1ccc(OCc2nc(C#N)c(N3CCCCCC3)o2)cc1,0.4*
CCc1nnc(NC(=O)c2ccc(S(=O)(=O)N3CC(C)OC(C)C3)cc2)o1 (configuration not stated),0.67
Cc1ccc2c(c1)Oc1cc([N+](=O)[O-])cc(Oc3cccc(Cl)c3Cl)c1C(=O)N2,0.2*
COc1ccc2c(c1)nc(C)n2Cc1ccccc1,0.97
COc1ccc(N2CCN(C(c3cccs3)C(C)NS(=O)(=O)c3ccc(F)cc3)CC2)cc1 (configuration not stated),0.49*
CC1CCCC(NC(=O)CN2C(=O)COc3ccc(C(C)(C)C)cc32)C1C (configuration not stated),0.78
CC(C)c1ccc(CNc2ccc3c(c2)ncn3C)cc1,0.83
Fc1ccc(Nc2c(-c3ccccn3)nc3ccccn23)cc1,0.059*
Clc1ccc(Cn2c(-c3cccs3)nc3ccccc32)cc1,0.51
Oc1ccc(Nc2nc(-c3ccc(Cl)cc3)cs2)cc1,0.44*
COc1ccc(Nc2nc(-c3ccc(Cl)cc3)cs2)cc1,0.81
CCC(=C(c1ccc(OC)cc1)c1ccc(OC)cc1)c1cn(CC(O)CN2CCN(C)CC2)c2ccccc12 (configuration not stated),0.35*
c1ccc(-c2nnc3ccc(N4CCCC4)nn23)cc1,0.94
O=C(Nc1ccc(F)cc1F)C1CCCN(c2nnc(-n3cccc3)s2)C1 (configuration not stated),0.99
CCOC(=O)N1CCC(Nc2c(NC3CCCCCC3)c(=O)c2=O)CC1,1.1
N#Cc1nc(COc2ccccc2)oc1NCc1ccc(F)cc1,0.88
Clc1ccc(-c2csc(Nc3ccc(Br)cc3)n2)cc1,0.7
CCN(Cc1ccccc1)S(=O)(=O)c1ccc(C(=O)Nc2nnc(-c3ccc(OC)cc3)o2)cc1,1.2
CCN(CC)S(=O)(=O)c1ccc(C(=O)Nc2nc3ccc4nc(C)sc4c3s2)cc1,0.93
SMILES,CBX7 AlphaScr
CC(=O)Nc1ccc(Nc2nc(-c3ccccn3)cs2)cc1,0.061*
COc1ccccc1C(=O)N1CC(=O)Nc2ccc(Br)cc2C1c1ccccc1 (configuration not stated),0.92
CCC1CCCCN1CCCNC(=O)c1cc(Nc2ccccc2OC)nc2ccccc12 (configuration not stated),1.1
O=C1c2ccccc2C(=O)N1CC(O)COCc1ccccc1 (configuration not stated),1
COCCNc1ncnc2c1c(-c1ccccc1)cn2-c1ccc(Br)cc1,1.1
COc1ccc(-c2nc3cc(C)ccn3c2NC(=O)CC(C)C)cc1,1
CCCCN(CCCC)S(=O)(=O)c1ccc(C(=O)Nc2ccccc2-c2nc3ccccc3[nH]2)cc1,1
CCc1ccccc1N(C)C(=O)Cn1nc(Cc2cccnc2)c2ccccc2c1=O,0.96
COc1ccc(-c2nnc(NC(=O)c3ccc(Cl)cc3)o2)cc1,0.55
Cc1ccccc1Nc1c(-c2ccc(N(C)C)cc2)nc2cccc(C)n12,0.46*
O=C1c2ccccc2C(=O)N1c1cccc(-c2csc(Nc3ccc4c(c3)OCO4)n2)c1,1.6
Fc1ccc(Nc2c(-c3ccc(Cl)cc3)nc3ncccn23)cc1,1.2
Cc1sc2ncn(CC(=O)NCC(=O)Nc3ccc(Oc4ccc(Cl)cc4)cc3)c(=O)c2c1C,1.3
O=C(Nc1nnc(-c2ccccc2Br)s1)c1ccc2c(c1)OCO2,1.1
CC(NC(=O)c1cc(-c2ccc(Cl)c(Cl)c2)on1)c1ccccc1 (configuration not stated),1.1
Cc1ccc(C)c(NC(=O)CSc2nccn2-c2ccc(Cl)cc2)c1,0.8
COc1ccc(S(=O)(=O)N2CCC(C(=O)Nc3ccc(OC)cc3OC)CC2)cc1,1.1
Cc1cccc(C)c1Nc1c(-c2ccccn2)nc2ccc(Cl)cn12,0.54
COc1ccc(CNC(=O)CCc2cn(C)c3ccccc23)c(OC)c1,1
c1ccc(Cn2c(CNc3nc4ccccc4n3Cc3ccccc3)nc3ccccc32)cc1,0.81
COc1cc(CN2CCN(Cc3ccccc3Br)CC2)cc(OC)c1OC,1
COc1ccc(Cl)cc1Nc1nc(-c2c(C)nc3sccn23)cs1,0.97
Cc1ccc2c(c1)c1c3n2CCN(CCC(N)=O)C3CCC1 (configuration not stated),0.97
O=C(NCc1ccccc1)c1cc(-c2ccc(Cl)c(Cl)c2)on1,1
CC(C)NC(=O)C1CCCN(c2nc3ccccc3o2)C1 (configuration not stated),1.3
